Measured values reported in the supplement of paper PMC6555819.

Experiments:
Experiment in all cases: PBM binding z-score (relative to random genomic background probes); higher = stronger binding; sequences stand for … in GC…GCGATTGACAGCGTAGAATGAAGG
[1] = test system: FXR:RXRa (NR concentration 270 nM, RXRa partner concentration 90 nM)
Summary of the method: (§1)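 Probes were double-stranded and carried 34-nt variable regions with direct-repeat seeds, single-nucleotide variants, half-site ablations and random human genomic background sequences, printed on custom Agilent 4×180K protein-binding microarrays. Arrays were incubated 1 h with ligand-free nuclear receptor dimers in PBS pH 7.4, 2% milk, 0.02% Triton X-100, 1 mM DTT, 0.2 mg/mL BSA and 0.4 mg/ml salmon testes DNA. Antibodies against each partner (one per run) detected binding, and scanned fluorescence was regression-normalized. Binding z-scores use the random background probes as reference.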

[2] = test system: LXRa:RXRa (NR concentration 270 nM, RXRa partner concentration 90 nM)
Summary of the method: as §1

[3] = test system: LXRa homodimer (NR concentration 270 nM)
Summary of the method: as §1

[4] = test system: LXRb:RXRa (NR concentration 270 nM, RXRa partner concentration 90 nM)
Summary of the method: as §1

[5] = test system: LXRb homodimer (NR concentration 270 nM)
Summary of the method: as §1

[6] = test system: PPARa:RXRa (NR concentration 270 nM, RXRa partner concentration 90 nM)
Summary of the method: as §1

[7] = test system: PPARg:RXRa (NR concentration 180 nM, RXRa partner concentration 90 nM)
Summary of the method: as §1

[8] = test system: PPARg:RXRa 270nM:90nM, anti-RXR (NR concentration 270 nM, RXRa partner concentration 90 nM)
Summary of the method: as §1

[9] = test system: PPARg:RXRa 30nM:10nM, anti-RXR (NR concentration 30 nM, RXRa partner concentration 10 nM)
Summary of the method: as §1

[10] = test system: PPARg:RXRa 90nM:30nM, anti-RXR (NR concentration 90 nM, RXRa partner concentration 30 nM)
Summary of the method: as §1

[11] = test system: PPARg:RXRa DBDmut IVT, anti-RXR (DBD mutation: RXRa K156A/R161A, NR concentration 270 nM, RXRa partner concentration 90 nM)
Summary of the method: as §1

[12] = test system: PPARg:RXRa IVT, anti-PPARg (NR concentration 270 nM, RXRa partner concentration 90 nM)
Summary of the method: as §1

[13] = test system: PPARg DBDmut:RXRa IVT, anti-PPARg (DBD mutation: PPARg1 K132A/R137A, NR concentration 270 nM, RXRa partner concentration 90 nM)
Summary of the method: as §1

[14] = test system: PPARg DBDmut IVT, anti-PPARg (DBD mutation: PPARg1 K132A/R137A, NR concentration 270 nM)
Summary of the method: as §1

[15] = test system: PPARg homodimer (NR concentration 180 nM)
Summary of the method: as §1

[16] = test system: PXR:RXRa (NR concentration 270 nM, RXRa partner concentration 90 nM)
Summary of the method: as §1

[17] = test system: PXR homodimer (NR concentration 270 nM)
Summary of the method: as §1

[18] = test system: RARa:RXR (NR concentration 270 nM, RXRa partner concentration 90 nM)
Summary of the method: as §1

[19] = test system: RARa homodimer (NR concentration 270 nM)
Summary of the method: as §1

[20] = test system: RARb:RXRa (NR concentration 270 nM, RXRa partner concentration 90 nM)
Summary of the method: as §1

Row | Sequence | PBM binding z-score [1] | PBM binding z-score [2] | PBM binding z-score [3] | PBM binding z-score [4] | PBM binding z-score [5] | PBM binding z-score [6] | PBM binding z-score [7] | PBM binding z-score [8] | PBM binding z-score [9] | PBM binding z-score [10] | PBM binding z-score [11] | PBM binding z-score [12] | PBM binding z-score [13] | PBM binding z-score [14] | PBM binding z-score [15] | PBM binding z-score [16] | PBM binding z-score [17] | PBM binding z-score [18] | PBM binding z-score [19] | PBM binding z-score [20]
1 | AGAATGAGGTTACCGAAGATCAGGGAAACGCTTG | 2.18 | 4.55 | -0.477 | 2.19 | -0.522 | 3.81 | 2.86 | 3.26 | 1.19 | 2.55 | 3.97 | 3.55 | 0.906 | 0.381 | 0.444 | 1.61 | -0.388 | 2.46 | -1.23 | 2.19
2 | AGTCAAAGTGCAGGACGAGGTAACGTAAAGCACG | -0.105 | -0.155 | -0.419 | -0.641 | -0.89 | 0.169 | 1.06 | 1.03 | 0.301 | 0.389 | -0.506 | 0.274 | -0.356 | -0.388 | -0.0962 | -0.156 | -0.256 | 0.784 | -0.657 | 1.15
3 | CCGACTAGGTTATGGGGCATTCAGGCAACGGTGA | 0.258 | 0.306 | 0.00117 | 0.464 | -0.646 | 1.81 | 3.22 | 4.17 | 1.77 | 3.95 | 3.02 | 3.3 | -0.895 | -0.581 | 1.05 | -0.0889 | -0.0769 | 0.303 | -0.167 | 0.869
4 | GCTCGGAGGACAAGGTCGGAGCTTTGTCCGTAGA | -0.163 | -0.153 | -0.91 | -0.475 | -1.14 | 0.143 | -1.09 | -0.163 | -1.12 | -0.578 | -1.06 | -0.138 | -1.21 | -1.93 | -0.925 | -0.155 | -0.823 | 0.146 | -1.12 | 1.59
5 | ATCAAAAGGTCGTGAGGTGAGTATACAGAAAGGC | 5.1 | 4.46 | 0.539 | 3.63 | 1.22 | 5.2 | 4.38 | 4.66 | 1.92 | 3.33 | 0.609 | 2.81 | 1.96 | 1.55 | 2.38 | 3.53 | 1.09 | 4.34 | 1.26 | 4.29
6 | TCATATAGGTAAAGGTGCAAGTCGAACGATATGA | 0.551 | 0.493 | -0.176 | 0.57 | -0.374 | 2.77 | 4.36 | 5.55 | 4.82 | 5.79 | 3.53 | 3.68 | 0.688 | 1.15 | 0.555 | 0.241 | 0.116 | 0.949 | 0.796 | 0.566
7 | GCGACTGGGGCGTCAGCAGGTTACCATAACTTAA | -0.381 | -0.378 | -0.324 | 0.262 | -1.19 | 0.425 | 0.0029 | -0.411 | -0.842 | -0.965 | 0.993 | 0.504 | -1.26 | -0.889 | -0.668 | -0.181 | -0.71 | 0.206 | -1.15 | 0.327
8 | AGTATGAGGTTATTAAGATCAGGGAATTGCGGTC | 1.55 | 1.75 | 0.568 | 1.52 | 0.578 | 2.12 | 0.776 | 1.12 | 0.453 | 0.816 | 0.549 | 1.51 | 1.49 | 0.314 | 1.11 | 1.5 | 0.942 | 1.55 | 1.05 | 1.4
9 | GCATATAGGTAATACAAGGTGTAAGTCCGATTGT | 0.0456 | -0.21 | -0.0292 | -0.487 | -0.137 | 0.159 | 0.975 | 0.539 | 0.405 | 0.179 | 4.05 | 2.41 | 0.78 | 0.908 | 0.475 | -0.257 | -0.0468 | 0.0684 | 0.804 | -0.269
10 | CCTATTAGTTGAACATAAGGGCAACCGAAGCTCG | 0.402 | 0.518 | 0.603 | 0.454 | 0.71 | 0.594 | 0.576 | 0.441 | 0.18 | 0.415 | 0.458 | 0.463 | 0.856 | 0.515 | 1.56 | 0.574 | 0.963 | 0.973 | 1.2 | 1.38
11 | CCTCGGAAGACAGAAGGTCAGAGCTGTCCGCTTT | 0.995 | 1.6 | 0.422 | 1.25 | -0.462 | 1.69 | -0.302 | 0.238 | -0.803 | -0.38 | -0.276 | -0.376 | -1.12 | -1.96 | 1.82 | 1.38 | -0.0252 | 1.89 | 0.512 | 2.33
12 | GTACCAAGGTGAATAAGTCGTTGATGAGTAGGCG | 0.544 | 0.243 | -0.143 | -0.0627 | -0.489 | 0.853 | 0.832 | 0.279 | 0.154 | -0.268 | 1.47 | 1.77 | -0.113 | 0.912 | 0.706 | -0.129 | 0.166 | 0.233 | 0.8 | 1.27
13 | AGCTCTAGGTAACCAAGTTCAGTGAATGCCGAAC | -0.0702 | 0.208 | 0.46 | 0.265 | -0.228 | 0.481 | 0.22 | 0.513 | -0.0768 | -0.252 | 3.96 | 2.07 | -0.276 | -0.0149 | 0.421 | 1.53 | 1.74 | 0.198 | -0.119 | 0.793
